Several values for one entry are separate records, joined by “and”; a condition that tells them apart may be missing. Identical values can stand only once. Compounds without any hit were thinned out: in the full panel of roughly 83,000, 20% have a hit.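 48-hour exposure, single concentration, 96-well plates; percent growth endpoint where 0 means no net growth. Active: below 10.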 Activity calls are given as the source filed them.
Key:
Experiment in all cases: NCI-60 one-dose screen, 48 h (100 = growth as untreated, 0 = no growth, -100 = all killed)
DU-145 prostate = tested on: DU-145 prostate
K-562 leukemia = conditions: 10 µM unless noted
MALME-3M melanoma = tested on: MALME-3M melanoma
MDA-MB-231 breast = tested on: MDA-MB-231 breast
RXF 393 renal = tested on: RXF 393 renal
SF-268 CNS = tested on: SF-268 CNS
SF-295 CNS = tested on: SF-295 CNS
SF-539 CNS = tested on: SF-539 CNS
UACC-257 melanoma = tested on: UACC-257 melanoma
M14 melanoma = tested on: M14 melanoma

Measured: growth

O=C(N/N=C/c1ccc(-c2cccc([N+](=O)[O-])c2)s1)c1[nH]c2ccc(Br)cc2c1-c1ccccc1
inactive: DU-145 prostate; 10 µM unless noted 106% | K-562 leukemia 92.7% | MALME-3M melanoma; 10 µM unless noted 86.1% | MDA-MB-231 breast; 10 µM unless noted 74.6% | RXF 393 renal; 10 µM unless noted 90.8% | SF-268 CNS; 10 µM unless noted 92.7% | SF-295 CNS; 10 µM unless noted 103% | SF-539 CNS; 10 µM unless noted 96.6% | UACC-257 melanoma; 10 µM unless noted 85.6%

CC(=O)Nc1cccc(-n2c(COc3ccc(Br)cc3)nc3ccccc32)c1
inactive: DU-145 prostate; 10 µM unless noted 106% and 89.7% | K-562 leukemia 91.4% and 106% | MALME-3M melanoma; 10 µM unless noted 96.3% and 98.8% | MDA-MB-231 breast; 10 µM unless noted 80% and 102% | RXF 393 renal; 10 µM unless noted 82.4% and 106% | SF-268 CNS; 10 µM unless noted 91% and 103% | SF-295 CNS; 10 µM unless noted 89.6% and 103% | SF-539 CNS; 10 µM unless noted 87.4% and 106% | UACC-257 melanoma; 10 µM unless noted 130% and 107%

CC/C(=C(\c1ccc(O)cc1)c1ccc(OCCN(C)C(=O)COCCNC(=O)Cc2ccc3c(c2)CN([C@@H]2CCC(=O)NC2=O)C3=O)cc1)c1ccccc1
inactive: DU-145 prostate; 1 µM 103% | DU-145 prostate; 10 µM 104% | MALME-3M melanoma; 1 µM 24.7% | RXF 393 renal; 1 µM 100% | RXF 393 renal; 10 µM 99.4% | SF-268 CNS; 1 µM 77% | SF-268 CNS; 10 µM 51.8% | SF-295 CNS; 1 µM 103% | SF-295 CNS; 10 µM 81.9% | SF-539 CNS; 1 µM 78.3% | SF-539 CNS; 10 µM 55.1% | UACC-257 melanoma; 1 µM 96.4% | UACC-257 melanoma; 10 µM 95.4% | M14 melanoma; 1 µM 82.1% | M14 melanoma; 10 µM 68.9%
active: MALME-3M melanoma; 10 µM -13.3% | MDA-MB-231 breast; 1 µM -5.08% | MDA-MB-231 breast; 10 µM -26.3%

O=C(CSc1nc2c(c(=O)[nH]1)CCCC2)Nc1ccccc1C(=O)O
inactive: DU-145 prostate; 10 µM unless noted 110% | K-562 leukemia 95.8% | MALME-3M melanoma; 10 µM unless noted 96.7% | MDA-MB-231 breast; 10 µM unless noted 109% | RXF 393 renal; 10 µM unless noted 108% | SF-268 CNS; 10 µM unless noted 106% | SF-295 CNS; 10 µM unless noted 100% | SF-539 CNS; 10 µM unless noted 97.9% | UACC-257 melanoma; 10 µM unless noted 109%

CCN1C(=O)N(CC)C2NNC(Sc3c(C(=O)O)c4ccccc4n(CC(C)C)c3=O)=NC21 (stereo unspecified)
inactive: DU-145 prostate; 10 µM unless noted 20% | MALME-3M melanoma; 10 µM unless noted 48.1% | MDA-MB-231 breast; 10 µM unless noted 15.9% | RXF 393 renal; 10 µM unless noted 81.8% | SF-268 CNS; 10 µM unless noted 55.7% | UACC-257 melanoma; 10 µM unless noted 50.3%
active: K-562 leukemia 5.86% | SF-295 CNS; 10 µM unless noted -14.8% | SF-539 CNS; 10 µM unless noted -29%

COC(=O)c1cc(C(C)=O)n2c3ccccc3c3ccccc3c12
inactive: DU-145 prostate; 10 µM unless noted 67% | K-562 leukemia 85.9% | MALME-3M melanoma; 10 µM unless noted 84.6% | MDA-MB-231 breast; 10 µM unless noted 33.2% | RXF 393 renal; 10 µM unless noted 11.8% | SF-268 CNS; 10 µM unless noted 59.5% | SF-295 CNS; 10 µM unless noted 56% | SF-539 CNS; 10 µM unless noted 28.5% | UACC-257 melanoma; 10 µM unless noted 118%

C=CC(=O)Nc1ccc(C(=O)/C=C/c2ccc(N(C)C)cc2)c(O)c1
active: DU-145 prostate; 10 µM unless noted 7.83% | MALME-3M melanoma; 10 µM unless noted 3.17% | RXF 393 renal; 10 µM unless noted -63.8% | SF-539 CNS; 10 µM unless noted -21.8% | UACC-257 melanoma; 10 µM unless noted 0.649%
inactive: K-562 leukemia 12% | MDA-MB-231 breast; 10 µM unless noted 26.9% | SF-268 CNS; 10 µM unless noted 21.5% | SF-295 CNS; 10 µM unless noted 13.1%

Nc1cc2ccccc2c(=O)n1NC(=O)c1ccccc1
inactive: DU-145 prostate; 10 µM unless noted 104% | K-562 leukemia 97.6% | MALME-3M melanoma; 10 µM unless noted 84.4% | MDA-MB-231 breast; 10 µM unless noted 87% | RXF 393 renal; 10 µM unless noted 104% | SF-268 CNS; 10 µM unless noted 95.9% | SF-295 CNS; 10 µM unless noted 90.6% | SF-539 CNS; 10 µM unless noted 93.7% | UACC-257 melanoma; 10 µM unless noted 104%

CCCCCCCCc1ccc(C(=O)Nc2ccc(C)c(OP(=O)(O)O)c2)cc1
inactive: DU-145 prostate; 10 µM unless noted 101% | K-562 leukemia 87% | MALME-3M melanoma; 10 µM unless noted 102% | MDA-MB-231 breast; 10 µM unless noted 97.3% | RXF 393 renal; 10 µM unless noted 113% | SF-268 CNS; 10 µM unless noted 83.1% | SF-295 CNS; 10 µM unless noted 91.2% | SF-539 CNS; 10 µM unless noted 93.4% | UACC-257 melanoma; 10 µM unless noted 102%

N#CC1=C(c2cccs2)Nc2c(c(-c3ccccc3)nn2-c2ccccc2)C12C(=O)Nc1ccc(Cl)cc12 (stereo unspecified)
active: RXF 393 renal; 10 µM unless noted -11.4%
inactive: DU-145 prostate; 10 µM unless noted 50.5% | K-562 leukemia 11.1% | MALME-3M melanoma; 10 µM unless noted 76.3% | MDA-MB-231 breast; 10 µM unless noted 21.5% | SF-268 CNS; 10 µM unless noted 23.2% | SF-295 CNS; 10 µM unless noted 12.9% | SF-539 CNS; 10 µM unless noted 20.5% | UACC-257 melanoma; 10 µM unless noted 63.5%

CN1CCN(C(=O)Oc2cc3c(c4ccccc24)[C@H](CCl)CN3C(=O)c2cc3cc(OCCCN4CCC4)ccc3[nH]2)[C@@H]2CSSC[C@H]21
active: DU-145 prostate; 10 µM unless noted -31.6% | K-562 leukemia -4.46% | MALME-3M melanoma; 10 µM unless noted -55.1% | MDA-MB-231 breast; 10 µM unless noted -9.52% | RXF 393 renal; 10 µM unless noted -71.1% | SF-268 CNS; 10 µM unless noted -10.3% | SF-295 CNS; 10 µM unless noted -7.45% | SF-539 CNS; 10 µM unless noted -58.8% | UACC-257 melanoma; 10 µM unless noted -21%

O=C1C=CC(=CC=C2N(Cc3ccc4ccccc4c3)c3ccccc3N2Cc2ccc3ccccc3c2)C=C1
inactive: DU-145 prostate; 10 µM unless noted 43.2% and 32.7% | RXF 393 renal; 10 µM unless noted 31.6% and 30.9% | SF-268 CNS; 10 µM unless noted 67.5% and 56.8% | SF-295 CNS; 10 µM unless noted 39.3% and 58.2% | SF-539 CNS; 10 µM unless noted 15.5% and 16.9%
13.5% (inactive) and 6.33% (active): K-562 leukemia
active: MALME-3M melanoma; 10 µM unless noted 4.02% and 3.15% | MDA-MB-231 breast; 10 µM unless noted -40.7% and -24.6%
-0.845% (active) and 20.9% (inactive): UACC-257 melanoma; 10 µM unless noted

Oc1ccc(F)c(Nc2nc(SCCN3CCOCC3)nc3c2cnn3CC(Cl)c2ccc(Br)cc2)c1 (stereo unspecified)
active: K-562 leukemia -3.32% | MALME-3M melanoma; 10 µM unless noted 1.03% | MDA-MB-231 breast; 10 µM unless noted -17.6% | RXF 393 renal; 10 µM unless noted -48.4% | SF-295 CNS; 10 µM unless noted 2.35%
inactive: DU-145 prostate; 10 µM unless noted 34% | SF-268 CNS; 10 µM unless noted 24.1% | SF-539 CNS; 10 µM unless noted 17.3% | UACC-257 melanoma; 10 µM unless noted 14.4%
